Hits are enriched below; roughly 3.7% of the tested compounds scored in any of these assays.
TCR activator = Activators of T cell receptors: qHTS campaign; primary human leukocytes, anti-CD3, IL-2 HTRF, 48 h; Potency, µM (highest dose often 9.22 µM), most hits filed as activators; 330,000 tested, under 10 active
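Activity was scored as IL-2 release from primary human leukocytes given only a TCR signal (a-CD3 beads) plus compound for 48 hr. Detection used a two-antibody HTRF format read at 665nm.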
miR-21 reporter = qHTS Assay for Modulators of miRNAs and/orActivators of miR-21; HeLa miR-21 FLuc reporter, luciferase, 48 h; 340,000 tested, under 10 active; Potency, µM (doses to about 38.3 µM), hits mostly activators; AID 2288, 2010;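 further: miR-21 action dims this reporter so a rising signal means less miR-21 action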
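Compounds were titrated across several concentrations (up to approximately 40 uM) and incubated 48 hours with HeLa miR-21-FLuc reporter cells (miR-21 target sequence downstream of FLuc, endogenous miR-21). Readout was firefly luciferase luminescence after lytic detection reagent.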
Nrf2 inh = Nrf2 qHTS screen for inhibitors; A549 ARE-Fluc reporter, luciferase luminescence, 18-24 h; AID 504444, 2011; Potency, µM (series often up to 46 µM), most hits filed as inhibitors; 2.1% of 360,000 active; further: nearly all actives have a fitted effect of over 60% in size
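Cells were seeded and rested 2 h, then exposed to compounds for 18-24 h. CellTiter-Fluor was read first as a viability measure. BugLite was added 15 min before the final luminescent read of ARE-luciferase activity in A549 cells.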
Nrf2 ARE act = qHTS of Nrf2 Activators; AREc32 ARE-luciferase reporter (MCF7-derived line), luminescence, 24 h; Potency, µM (series often up to 46.1 µM), hits mostly activators; 0.31% of 410,000 active; AID 624171, 2012; further: nearly all actives have a fitted effect of over 65% in size
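Nrf2 activation is followed as ARE-luciferase induction in the AREc32 line after one day of compound treatment; luminescence is read with Steady-Glo.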
ClpP mod = qHTS Assay for Activators of ClpP; 1.9% of 340,000 active; Potency, µM (highest dose often 57.5 µM); purified B. subtilis ClpP, FRET peptide cleavage, 20 min; AID 651965, 2013; active means well fitted falling curve with a large enough effect; inconclusive means small, poorly fitted or top-dose-only effect; inactive means no such curve, though single readings can be large or run the other way; further: the source files actives as falling curves though it sought activators and does not explain the sign; nearly all actives have a fitted effect of over 65% in size
Target sequence (P80244 whole entry, looked up): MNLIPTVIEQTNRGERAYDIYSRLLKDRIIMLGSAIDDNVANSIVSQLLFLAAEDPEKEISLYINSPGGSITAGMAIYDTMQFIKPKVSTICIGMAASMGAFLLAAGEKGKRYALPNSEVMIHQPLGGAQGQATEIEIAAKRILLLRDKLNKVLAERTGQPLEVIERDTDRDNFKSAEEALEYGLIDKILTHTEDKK
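Purified B. subtilis ClpP, 10 microg/mL final in Tris/HCl pH8 with KCl, BSA, glycerol and Tween-20, cleaved an Abz/nitrotyrosine-quenched decapeptide. Fluorescence (ex 320, em 430) was read at 0 and 20 min at room temperature. Delta was normalized to 5.8 microM ADEP and DMSO/no-enzyme controls.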
A549 viability = Nrf2 qHTS screen for inhibitors: counterscreen for cytotoxicity; Potency, µM (highest dose often 46 µM), most hits filed as inhibitors; A549 ARE-Fluc cells, CellTiter-Fluor viability, 18-24 h; 0.16% of 390,000 active; AID 504648, 2011
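A549 ARE_Fluc cells in 5% FBS OPTI-MEM were exposed to compounds in concentration-response for 18-24 h at 37 deg C. Viability was read by CellTiter-Fluor fluorescence (Ex 405/Em 525) after 30 min, before the luciferase read.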
ClpP validation = qHTS Assay for Activators of ClpP: Hit Validation of Inhibitors; shares compounds with ClpP mod; purified B. subtilis ClpP, FRET-FV substrate cleavage, 20 min; Potency, µM (top dose mostly 57.5 µM), actives largely listed as inhibitors; 40% of 470 active; AID 743245, 2014; further: nearly all actives have a fitted effect of over 70% in size
Each line names hits and unclear results; the compound was inactive in the other large screens (follow-up assays come after a bar, where shown). Unless noted, the call rests on the fitted dose curve; in most records, active means well fitted curve in the direction sought with a large enough effect; inconclusive means small, poorly fitted or top-dose-only effect, or another doubt; inactive means no such curve, though single readings can be large; an effect the other way counts as inactive or inconclusive.

O=C(NC1CCCCC1)C(c1cccc2ccccc12)n1c(=O)c(-c2cc3ccccc3[nH]2)nc2ccccc21 (centres undefined)	none (no result: TCR activator, miR-21 reporter, Nrf2 inh, Nrf2 ARE act, A549 viability) | ClpP validation inactive
Cc1nc2ccccc2c(=O)n1CCc1ccccc1	Nrf2 inh inconclusive
CCOC(=O)Cc1c(C)nc2c(C#N)c[nH]n2c1=O	ClpP mod inconclusive (no result: TCR activator)
COc1cc2c(NC3CCN(C(C)C)CC3)nc(N3CCCN(C)CC3)nc2cc1OCCOCCN1CCCC1	none (no result: TCR activator, miR-21 reporter, Nrf2 inh, Nrf2 ARE act, A549 viability)
Cc1ccc(-c2nc3cc(C(C)C)ccc3o2)cc1NC(=O)c1cc2ccccc2o1	Nrf2 inh inconclusive, ClpP mod inconclusive (no result: TCR activator) | ClpP validation 30.6µM
CNC(=O)c1cc(S(=O)(=O)N2CC(C)OC(C)C2)ccc1N1CCOCC1 (centres undefined)	none | ClpP validation inactive
Cc1cc(-n2nnc3ccccc32)nc2ccccc12	Nrf2 inh inconclusive
Nc1ccn(CCCNC2CCN(Cc3ccccc3)CC2)c(=O)n1	none (no result: TCR activator, miR-21 reporter, Nrf2 inh, A549 viability)
CCCc1cc(=O)n2c(nc3ccccc32)[nH]1	ClpP mod 7.08µM (no result: Nrf2 inh) | ClpP validation 13.7µM
COc1ccccc1NC(=O)Cn1cnc2c(cnn2-c2ccc(C)c(C)c2)c1=O	none | ClpP validation inactive
O=C(COC(=O)/C=C/c1ccc(F)cc1)Nc1cccc(S(=O)(=O)N2CCCC2)c1	Nrf2 inh inconclusive
Cc1ccc(NS(=O)(=O)c2cc3c(cc2Cl)NC(=O)C3)cc1C	none (no result: TCR activator, miR-21 reporter, Nrf2 ARE act, ClpP mod)
Cc1nn(-c2ccccn2)c2c1-c1nc(N)ncc1CC2	ClpP mod 10µM | ClpP validation 17.2µM
Cn1c(=O)c2c(-c3ccc(Cl)cc3)n(Cc3ccc(Cl)cc3)cc2n(C)c1=O	Nrf2 inh inconclusive, ClpP mod 10µM (no result: TCR activator) | ClpP validation 38.5µM
COc1ccc(S(=O)(=O)N(CC(=O)NCc2ccc(C)cc2)c2ccc(Cl)cc2)cc1	none (no result: TCR activator)
COc1ccc(OC)c(C(O)c2ncc(-c3cccc4ccccc34)[nH]2)c1 (centres undefined)	none (no result: TCR activator, miR-21 reporter, Nrf2 inh, A549 viability)
CCOc1ccc(-c2c(C(=O)N/N=C/c3ccc(Cl)cc3)nnn2-c2nonc2N)cc1	none
Cn1c(=O)c2c(ncn2CC(=O)Nc2ccccc2)n(C)c1=O	none
Cc1ccccc1NC(=O)c1cc2sccc2n1Cc1ccc(F)cc1	none (no result: TCR activator) | ClpP validation inconclusive
Cc1ccc(Cn2ccc(NC(=O)c3nn(C)cc3Cl)n2)cc1	none (no result: Nrf2 inh) | ClpP validation inactive
Cn1c(C(=O)NCCC2=CCCCC2)cc2c(=O)n3ccccc3nc21	ClpP mod 7.94µM | ClpP validation inactive
Cc1ccc(F)cc1C(=O)N1CCCCC1c1cc(C(=O)Nc2ccc(F)c(Cl)c2)no1 (centres undefined)	none (no result: TCR activator, miR-21 reporter, Nrf2 inh, A549 viability)
CN(C(=O)c1ccc(NC(=O)Cc2ccc([N+](=O)[O-])cc2)cc1)C1CCCC1	Nrf2 inh inconclusive (no result: miR-21 reporter)
COc1ccncc1-c1ccccc1C1=CC(=O)CC(C)(C)C1=O	none (no result: TCR activator, miR-21 reporter, Nrf2 inh, A549 viability)
CCOC(=O)C1CCN(C(=O)c2ccc(OCC(=O)Nc3cccc(C(F)(F)F)c3)cc2)CC1	none (no result: ClpP mod)
CC1(C)Cc2nc3oc4c(NCc5ccccc5)ncnc4c3cc2CO1	ClpP mod 2.82µM | ClpP validation 9.68µM
O=C(Nc1ccc2ccccc2c1)C(c1ccccc1F)n1c(=O)c(-c2cc3ccccc3[nH]2)nc2ccccc21 (centres undefined)	none (no result: TCR activator, miR-21 reporter, Nrf2 inh, Nrf2 ARE act, A549 viability) | ClpP validation inactive
CCOc1ccc2nc(N3CCC(C(=O)N4CCN(c5ncccn5)CC4)CC3)sc2c1	none
FC(F)(F)c1cc(-c2ccc(Cl)cc2)nc2ncnn12	ClpP mod 2.82µM | ClpP validation 17.2µM
O=C(NCc1ccccc1)C(c1ccc(-c2ccccc2)cc1)n1c(=O)c(-c2cc3ccccc3[nH]2)nc2ccccc21 (centres undefined)	none (no result: TCR activator, miR-21 reporter, Nrf2 inh, Nrf2 ARE act, A549 viability) | ClpP validation inactive
COc1ccc(-c2noc(CCC(=O)NC3CCCCCC3)n2)cc1	none
COc1ccc2c(c1)[nH]c1c(=O)n(Cc3ccccn3)cnc12	none
CC(=O)NC(C)Cc1cn(Cc2ccccc2)c2ccccc12 (centres undefined)	none
CCCCCNC(=O)C(c1cccc2ccccc12)n1c(=O)c(-c2cc3ccccc3[nH]2)nc2ccccc21 (centres undefined)	none (no result: TCR activator, miR-21 reporter, Nrf2 inh, Nrf2 ARE act, A549 viability) | ClpP validation inactive
Cc1cc(=O)oc2cc(OCc3cc4c(cc3Cl)OCO4)ccc12	none (no result: Nrf2 inh) | ClpP validation inconclusive
O=S(=O)(c1ccc(-c2csc(Nc3ccc(Br)cc3)n2)cc1)N1CCCC1	Nrf2 inh 8.2µM, ClpP mod 3.16µM | ClpP validation 27.3µM
Cc1cccc(NC(=O)C2CCN(S(=O)(=O)c3cccc4nsnc34)CC2)n1	Nrf2 inh inconclusive

Screening results from PubChem BioAssay.
